# Values without a mark were called inactive. Inconclusive results are not listed. A call without a number means that no potency is given here. Calls of active or inactive are those of the source. Calls follow the shape of the dose curve; as a rule, active = well fitted curve in the direction sought with a large enough effect in the repeat runs; inconclusive = weak or mixed curves; inactive = no such curve, though single readings can be large; an effect the other way counts as inactive or inconclusive.
# Tests used:
# [1] = qHTS RealTime-Glo MT Cell Viability Assay in HepG2 cells - 40 hour (AID 1224870); also: nearly all actives have a fitted effect of over 50% in size; also: potency is read from the fitted curve at half-maximal effect
# Outline: (§1)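 Real-time viability: cells seeded at 600 per well together with NanoLuc and cell-permeant prosubstrate, compounds added after 5 h incubation. Luminescence tracked at 0, 8, 16, 24, 32 and 40 h of exposure.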
# [2] = qHTS RealTime-Glo MT Cell Viability Assay in HepG2 cells - 8 hour (AID 1224873); also: nearly all actives have a fitted effect of over 55% in size
# Outline: as §1
# [3] = qHTS RealTime-Glo MT Cell Viability Assay in HEK293 cells - 40 hour (AID 1224874); conditions: RealTime-Glo luminescence; max response: stronger effect = lower value; also: nearly all actives have a fitted effect of over 50% in size; also: potency is read from the fitted curve at half-maximal effect
# Outline: (§2)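 Viable HEK293 cells reduce a cell-permeant prosubstrate; the product diffuses out and is consumed by NanoLuc in the medium to give light. Compounds went in after a 5 h incubation and plates were read over the treatment course.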
# [4] = A CellTox Green Cytotoxicity Assay to monitor cytotoxicity in HEK293 cells - 24 hour (AID 1224875); also: nearly all actives have a fitted effect of over 45% in size; also: potency is read from the fitted curve at half-maximal effect; as to activity change: series mostly up to about 77 µM
# Outline: (§3)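 Fluorescence intensity, read at 0, 8, 16, 24, 32 and 40 h of compound treatment, reflected dye binding to DNA of dead HEK293 cells; compounds (23 nL, DMSO) were added 5 h after plating cells with reagent.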
# [5] = A CellTox Green Cytotoxicity Assay to monitor cytotoxicity in HepG2 cells - 16 hour (AID 1224876); also: nearly all actives have a fitted effect of over 45% in size; also: potency is read from the fitted curve at half-maximal effect
# Outline: (§4)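 Using 1536-well format, dye-containing HepG2 suspension was seeded, allowed 5 h at 37 C/5% CO2, dosed by pintool with compounds, positive and negative controls, and imaged for fluorescence across 40 h.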
# [6] = qHTS RealTime-Glo MT Cell Viability Assay in HepG2 cells - 32 hour (AID 1224877); also: nearly all actives have a fitted effect of over 55% in size; also: potency is read from the fitted curve at half-maximal effect
# Outline: (§5)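 HepG2 cells were seeded at 600 cells/well together with NanoLuc luciferase and a cell-permeant prosubstrate, preincubated 5 h at 37 C/5% CO2, then pin-dosed with compounds in DMSO. Nonlytic luminescence from viable cells was read at each time point.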
# [7] = A CellTox Green Cytotoxicity Assay to monitor cytotoxicity in HepG2 cells - 24 hour (AID 1224878); also: nearly all actives have a fitted effect of over 45% in size; also: potency is read from the fitted curve at half-maximal effect
# Outline: as §4
# [8] = A CellTox Green Cytotoxicity Assay to monitor cytotoxicity in HepG2 cells - 40 hour (AID 1224879); also: nearly all actives have a fitted effect of over 40% in size; also: potency is read from the fitted curve at half-maximal effect
# Outline: as §4
# [9] = A CellTox Green Cytotoxicity Assay to monitor cytotoxicity in HepG2 cells - 0 hour (AID 1224882); also: nearly all actives have a fitted effect of over 35% in size; also: potency is read from the fitted curve at half-maximal effect
# Outline: as §4
# [10] = A CellTox Green Cytotoxicity Assay to monitor cytotoxicity in HepG2 cells - 32 hour (AID 1224883); also: nearly all actives have a fitted effect of over 50% in size; also: potency is read from the fitted curve at half-maximal effect
# Outline: as §4
# [11] = A CellTox Green Cytotoxicity Assay to monitor cytotoxicity in HEK293 cells - 8 hour (AID 1224884); also: nearly all actives have a fitted effect of over 35% in size; also: potency is read from the fitted curve at half-maximal effect
# Outline: as §3
# [12] = qHTS RealTime-Glo MT Cell Viability Assay in HepG2 cells - 16 hour (AID 1224885); also: nearly all actives have a fitted effect of over 50% in size
# Outline: as §5
# [13] = qHTS RealTime-Glo MT Cell Viability Assay in HEK293 cells - 8 hour (AID 1224887); also: nearly all actives have a fitted effect of over 50% in size; also: potency is read from the fitted curve at half-maximal effect; as to activity change, negative = cytotoxicity: top concentration of the series differs between compounds
# Outline: as §2
# [14] = A CellTox Green Cytotoxicity Assay to monitor cytotoxicity in HEK293 cells - 16 hour (AID 1224888); also: nearly all actives have a fitted effect of over 35% in size; also: potency is read from the fitted curve at half-maximal effect
# Outline: as §3
# [15] = qHTS RealTime-Glo MT Cell Viability Assay in HepG2 cells - 0 hour (AID 1224889); also: nearly all actives have a fitted effect of over 50% in size
# Outline: as §5
# [16] = qHTS RealTime-Glo MT Cell Viability Assay in HEK293 cells - 0 hour (AID 1224880); also: top concentration of the series differs between compounds; nearly all actives have a fitted effect of over 45% in size
# Outline: as §2
# [17] = qHTS RealTime-Glo MT Cell Viability Assay in HEK293 cells - 24 hour (AID 1224886); also: nearly all actives have a fitted effect of over 50% in size; also: potency is read from the fitted curve at half-maximal effect; as to activity change, negative = cytotoxicity: top concentration of the series differs between compounds
# Outline: (§6)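 HEK293 cells were seeded at 600 cells/well together with NanoLuc luciferase and cell-permeant prosubstrate, preincubated 5 h at 37 C/5% CO2, then given compound in DMSO by pintool. Luminescence from viable-cell prosubstrate reduction was read repeatedly over 40 h.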
# [18] = A CellTox Green Cytotoxicity Assay to monitor cytotoxicity in HEK293 cells - 40 hour (AID 1224871); also: nearly all actives have a fitted effect of over 45% in size; also: potency is read from the fitted curve at half-maximal effect
# Outline: as §3
# [19] = A CellTox Green Cytotoxicity Assay to monitor cytotoxicity in HEK293 cells - 32 hour (AID 1224881); also: nearly all actives have a fitted effect of over 40% in size; also: potency is read from the fitted curve at half-maximal effect
# Outline: as §3
# [20] = qHTS RealTime-Glo MT Cell Viability Assay in HEK293 cells - 16 hour (AID 1224872)
# Outline: as §6
compound,measurement,setting,value
O=[N+]([O-])c1cccc(I)c1,Potency,[1],inactive
same,outcome,[2],inactive
same,max response,[3],0.342%
same,Potency,[4],inactive
same,Potency,[5],inactive
same,Potency,[6],inactive
same,Potency,[7],inactive
same,Potency,[8],inactive
same,Potency,[9],inactive
same,Potency,[10],inactive
same,Potency,[11],inactive
same,outcome,[12],inactive
same,Potency,[13],inactive
same,Potency,[14],inactive
same,Potency,[15],inactive
COc1ccc(C(=O)Nc2ccccc2)cc1[N+](=O)[O-],Potency,[1],inactive
same,outcome,[2],inactive
same,Potency,[5],inactive
same,Potency,[6],inactive
same,Potency,[7],inactive
same,Potency,[8],inactive
same,Potency,[16],inactive
same,Potency,[9],inactive
same,Potency,[10],inactive
same,Potency,[11],inactive
same,Potency,[17],24.7 µM (active)
same,Potency,[13],24.7 µM (active)
same,Potency,[14],inactive
same,Potency,[15],inactive
N#Cc1ccc(CC(=O)c2cccc(C(F)(F)F)c2)cc1,Potency,[1],inactive
same,Potency,[18],inactive
same,outcome,[2],inactive
same,Potency,[4],inactive
same,Potency,[5],inactive
same,Potency,[6],inactive
same,Potency,[7],inactive
same,Potency,[8],inactive
same,Potency,[16],inactive
same,Potency,[9],inactive
same,Potency,[10],inactive
same,Potency,[11],inactive
same,outcome,[12],inactive
same,Potency,[14],inactive
same,Potency,[15],inactive
COc1ccc(/C=C/S(=O)(=O)NC(=O)c2ccc(C)cc2Cl)cc1,Potency,[1],inactive
same,Potency,[18],inactive
same,outcome,[2],inactive
same,Potency,[4],inactive
same,Potency,[5],inactive
same,Potency,[6],inactive
same,Potency,[7],inactive
same,Potency,[16],inactive
same,Potency,[9],inactive
same,Potency,[10],inactive
same,Potency,[11],inactive
same,outcome,[12],inactive
same,Potency,[17],inactive
same,Potency,[13],inactive
same,Potency,[14],inactive
same,Potency,[15],inactive
CC(C)C[C@H](NC(=O)[C@H](Cc1ccccc1)NC(=O)c1cnccn1)B(O)O,Potency,[1],0.0213 µM (active)
same,Potency,[18],0.0379 µM (active)
same,outcome,[2],inactive
same,Potency,[3],0.0239 µM (active)
same,Potency,[4],inactive
same,Potency,[5],13.4 µM (active)
same,Potency,[6],0.0301 µM (active)
same,Potency,[7],0.0952 µM (active)
same,Potency,[16],inactive
same,Potency,[19],0.19 µM (active)
same,Potency,[9],inactive
same,Potency,[10],0.0239 µM (active)
same,Potency,[17],0.0756 µM (active)
same,Potency,[13],inactive
same,Potency,[14],inactive
same,Potency,[15],inactive
CCN(CCCCOC(=O)c1ccc(OC)c(OC)c1)C(C)Cc1ccc(OC)cc1 (stereo unspecified),Potency,[1],inactive
same,Potency,[18],inactive
same,outcome,[2],inactive
same,Potency,[4],inactive
same,Potency,[5],inactive
same,Potency,[6],inactive
same,Potency,[16],inactive
same,Potency,[19],inactive
same,Potency,[9],inactive
same,Potency,[11],inactive
same,outcome,[12],inactive
same,Potency,[14],inactive
same,Potency,[15],inactive
CCC(CC)C(=O)O,Potency,[1],inactive
same,Potency,[18],inactive
same,outcome,[2],inactive
same,Potency,[4],inactive
same,Potency,[5],inactive
same,Potency,[6],inactive
same,Potency,[7],inactive
same,Potency,[19],inactive
same,Potency,[9],inactive
same,Potency,[10],inactive
same,Potency,[11],inactive
same,outcome,[12],inactive
same,Potency,[17],inactive
same,Potency,[13],inactive
same,Potency,[14],inactive
same,Potency,[15],inactive
CC(=O)c1ccc(Cl)c(Cl)c1Cl,Potency,[1],inactive
same,Potency,[20],inactive
same,outcome,[2],inactive
same,max response,[3],-19.2%
same,Potency,[5],inactive
same,Potency,[6],inactive
same,Potency,[7],inactive
same,Potency,[8],inactive
same,Potency,[16],inactive
same,Potency,[9],inactive
same,Potency,[10],inactive
same,Potency,[11],inactive
same,outcome,[12],inactive
same,Potency,[17],inactive
same,Potency,[13],inactive
same,Potency,[14],inactive
same,Potency,[15],inactive
c1ccc(CCNc2nc(-c3ccccc3)cs2)cc1,Potency,[1],inactive
same,outcome,[2],inactive
same,max response,[3],-22.9%
same,Potency,[6],inactive
same,Potency,[8],inactive
same,Potency,[16],inactive
same,Potency,[11],inactive
same,outcome,[12],inactive
same,Potency,[17],inactive
same,Potency,[15],inactive
O=C(OCCN1CCOCC1)c1cccnc1Nc1cccc(C(F)(F)F)c1,Potency,[1],inactive
same,Potency,[18],inactive
same,outcome,[2],inactive
same,Potency,[4],inactive
same,Potency,[5],inactive
same,Potency,[6],inactive
same,Potency,[7],inactive
same,Potency,[8],inactive
same,Potency,[16],inactive
same,Potency,[19],inactive
same,Potency,[9],inactive
same,Potency,[10],inactive
same,Potency,[13],inactive
same,Potency,[14],inactive
same,Potency,[15],inactive
CCOc1ccc2c(c1)C(C)CC(C)(C)N2 (stereo unspecified),Potency,[1],inactive
same,outcome,[2],inactive
same,max response,[3],-1.9%
same,Potency,[6],inactive
same,Potency,[7],49 µM (active)
same,Potency,[16],inactive
same,Potency,[9],inactive
same,Potency,[10],43.6 µM (active)
same,Potency,[11],inactive
same,Potency,[17],inactive
same,Potency,[13],inactive
same,Potency,[14],inactive
same,Potency,[15],inactive
CC1=CC(=C(c2ccc(N)cc2)c2ccc(N)cc2)C=CC1=N,"activity change, negative = cytotoxic",[1],-1.71% [at 6.97 µM]
same,cytotoxicity increase,[18],5.33% [at 6.97 µM]
same,"viability change, negative = cytotoxic",[2],2.31% [at 6.97 µM]
same,activity change,[4],"-0.584% [at 6.97 µM, stronger effect = higher value]"
same,cytotoxicity increase,[5],1.38% [at 6.97 µM]
same,"activity change, negative = cytotoxic",[6],-1.73% [at 6.97 µM]
same,cytotoxicity,[7],0.887% [at 6.97 µM]
same,cytotoxicity increase,[8],5.34% [at 6.97 µM]
same,"activity change, negative = cytotoxicity",[16],12.8% [at 6.97 µM]
same,cytotoxicity,[9],0.461% [at 6.97 µM]
same,cytotoxicity increase,[10],0.891% [at 6.97 µM]
same,"activity change, negative = cytotoxic",[12],0.128% [at 6.97 µM]
same,"activity change, negative = cytotoxicity",[13],-15.3% [at 6.97 µM]
same,activity change,[14],"-0.601% [at 6.97 µM, stronger effect = higher value]"
same,"activity change, negative = cytotoxicity",[15],9.14% [at 6.97 µM]
NC(=O)c1ccccc1C(N)=O,Potency,[1],inactive
same,Potency,[18],49.2 µM (active)
same,outcome,[2],inactive
same,Potency,[4],49.2 µM (active)
same,Potency,[5],55.2 µM (active)
same,Potency,[6],inactive
same,Potency,[7],55.2 µM (active)
same,Potency,[8],49.2 µM (active)
same,Potency,[16],inactive
same,Potency,[19],49.2 µM (active)
same,Potency,[9],49.2 µM (active)
same,Potency,[10],55.2 µM (active)
same,Potency,[11],49.2 µM (active)
same,outcome,[12],inactive
same,Potency,[17],34.8 µM (active)
same,Potency,[14],49.2 µM (active)
same,Potency,[15],inactive
SCCOCCOCCS,Potency,[1],inactive
same,Potency,[18],inactive
same,outcome,[2],inactive
same,Potency,[4],inactive
same,Potency,[5],inactive
same,Potency,[6],inactive
same,Potency,[7],inactive
same,Potency,[8],inactive
same,Potency,[16],inactive
same,Potency,[19],inactive
same,Potency,[9],inactive
same,Potency,[10],inactive
same,outcome,[12],inactive
same,Potency,[14],inactive
same,Potency,[15],inactive
O=C(O)c1c2ccccc2cc2ccccc12,Potency,[1],inactive
same,Potency,[18],34.6 µM (active)
same,outcome,[2],inactive
same,Potency,[4],inactive
same,Potency,[5],inactive
same,Potency,[6],inactive
same,Potency,[7],inactive
same,Potency,[8],inactive
same,Potency,[16],inactive
same,Potency,[9],inactive
same,Potency,[10],inactive
same,Potency,[11],inactive
same,Potency,[13],inactive
same,Potency,[14],inactive
same,Potency,[15],inactive
CCCCOC(=O)C(C)Oc1ccc(Oc2ccc(C(F)(F)F)cn2)cc1 (stereo unspecified),Potency,[1],inactive
same,Potency,[18],inactive
same,outcome,[2],inactive
same,Potency,[4],inactive
same,Potency,[5],inactive
same,Potency,[6],inactive
same,Potency,[7],inactive
same,Potency,[8],inactive
same,Potency,[16],inactive
same,Potency,[19],inactive
same,Potency,[9],inactive
same,Potency,[10],inactive
same,Potency,[11],inactive
same,outcome,[12],inactive
same,Potency,[14],inactive
same,Potency,[15],inactive
CC(C)(O)C(=O)O,Potency,[1],inactive
same,Potency,[18],inactive
same,outcome,[2],inactive
same,max response,[3],6.64%
same,Potency,[4],inactive
same,Potency,[5],inactive
same,Potency,[6],inactive
same,Potency,[7],inactive
same,Potency,[16],inactive
same,Potency,[19],inactive
same,Potency,[9],inactive
same,Potency,[10],inactive
same,Potency,[11],inactive
same,outcome,[12],inactive
same,Potency,[17],inactive
same,Potency,[13],inactive
same,Potency,[14],inactive
same,Potency,[15],inactive
